Compounds without any hit were thinned out: in the full panel of roughly 83,000, 20% have a hit.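 Assay: single dose, 48 h. Readout: percent growth (0 = no net growth; negative = cell death). Active: <10.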 Values without a mark were called inactive. Activity calls are given as the source filed them.

Some test systems named below: HCT-15 colon; HT29 colon; SNB-75 CNS; SNB-19 CNS; U251 CNS; PC-3 prostate; SK-MEL-5 melanoma; UACC-62 melanoma; LOX IMVI melanoma; SK-MEL-28 melanoma; SK-MEL-2 melanoma; SN12C renal; UO-31 renal; TK-10 renal; ACHN renal; A498 renal; CCRF-CEM leukemia; MOLT-4 leukemia; CAKI-1 renal.
Holding throughout (test): NCI-60 one-dose screen, 48 h (100 = growth as untreated, 0 = no growth, -100 = all killed)
Common to all, as to details: 10 µM unless noted

In the case of `CCCCCCCSc1ncnc2[nH]ncc12`, the growth in the assay on HCT-15 colon is 60.8%; with HT29 colon, 89.3%; with SNB-75 CNS, 59.3%; in the assay on SNB-19 CNS, 80.9%; in the assay with U251 CNS, 38.3%; with PC-3 prostate, 78.8%. Besides, the growth with SK-MEL-5 melanoma was 92.4%; in the assay with UACC-62 melanoma, 76.6%; in the assay with LOX IMVI melanoma, 65.9%; in the assay with SK-MEL-28 melanoma it was 106%; in the assay with SK-MEL-2 melanoma it was 72.7%; in the assay with SN12C renal it was 86.1%. The growth was 60.6% with UO-31 renal; 81.1% with TK-10 renal; 88.7% in the assay with ACHN renal; 88.7% in the assay with A498 renal; 76% in the assay with CCRF-CEM leukemia; 75.4% in the assay on MOLT-4 leukemia.

Turning to `CC[C@@H](C)/C=C(C)/C=C/C(O)=C1\C(=O)N[C@@H](Cc2ccc(OC(=O)[C@@](OC)(c3ccccc3)C(F)(F)F)cc2)C1=O`, the growth was 102% with HCT-15 colon; 114% in the assay on HT29 colon; 101% with SNB-75 CNS; 96.6% with SNB-19 CNS; 83.9% with U251 CNS; 37.3% with PC-3 prostate. Further, the growth is 110% in the assay with SK-MEL-5 melanoma; 98.9% in the assay with UACC-62 melanoma; 50.3% in the assay with LOX IMVI melanoma; 103% in the assay with SK-MEL-28 melanoma; 80.2% in the assay with SK-MEL-2 melanoma; 86.5% in the assay on SN12C renal. The growth in the assay with UO-31 renal was 70.9%; in the assay with TK-10 renal, 96.8%; with ACHN renal it was 103%; in the assay with CAKI-1 renal, 30.5%; in the assay on A498 renal, 64.7%; in the assay with CCRF-CEM leukemia, 29.7%. Moreover, the growth in the assay on MOLT-4 leukemia was 41.6%.

Turning to `CC(=O)c1ccc(NS(=O)(=O)c2ccc([N+](=O)[O-])cc2)cc1`, the growth in the assay with HCT-15 colon was 95.2%; in the assay with HT29 colon, 108%; with SNB-75 CNS, 97.7%; in the assay on SNB-19 CNS, 87.9%; with U251 CNS, 103%; with PC-3 prostate, 93.1%. Besides, the growth with SK-MEL-5 melanoma was 96.9%; with UACC-62 melanoma, 75.1%; with LOX IMVI melanoma, 98.8%; in the assay on SK-MEL-28 melanoma, 123%; in the assay on SK-MEL-2 melanoma, 95.1%; in the assay with SN12C renal, 99.5%. Further, the growth in the assay on UO-31 renal was 77.8%; in the assay on TK-10 renal it was 100%; with ACHN renal, 93.8%; in the assay with CAKI-1 renal, 96.9%; in the assay on CCRF-CEM leukemia it was 93.8%; with MOLT-4 leukemia, 87.1%.

Take `FCc1ncc(-c2ccc(C(F)(F)F)cc2)c(NC2CCCCCC2)n1`: the growth in the assay with HCT-15 colon was 9.18% [100 µM] (active); with HT29 colon, -33.6% [100 µM] (active); in the assay with SNB-75 CNS, 28.6% [100 µM]; in the assay on SNB-19 CNS, 32.6% [100 µM]; in the assay with U251 CNS, -29.7% [100 µM] (active); with PC-3 prostate, 7.27% [100 µM] (active). In addition, the growth in the assay with SK-MEL-5 melanoma is -3.43% [100 µM] (active); in the assay with UACC-62 melanoma, 3.7% [100 µM] (active); in the assay with LOX IMVI melanoma, -52.6% [100 µM] (active); with SK-MEL-28 melanoma, 33.6% [100 µM]; with SK-MEL-2 melanoma, -40.8% [100 µM] (active); in the assay with SN12C renal, -30.3% [100 µM] (active). Moreover, the growth with UO-31 renal was 11.1% [100 µM]; in the assay with TK-10 renal it was 38% [100 µM]; with ACHN renal, 8.81% [100 µM] (active); with A498 renal it was -19.4% [100 µM] (active); in the assay with MOLT-4 leukemia it was -20.3% [100 µM] (active).

Turning to `Cc1ccc(C2=NNC(c3sc(Cl)nc3Cl)C2)cc1` (stereo unspecified), the growth was 77.3% in the assay on HCT-15 colon; 107% in the assay with HT29 colon; 96% with SNB-75 CNS; 92% in the assay on SNB-19 CNS; 99.1% in the assay with U251 CNS; 93.6% in the assay with PC-3 prostate. In addition, the growth with SK-MEL-5 melanoma is 88.9%; with UACC-62 melanoma it was 89.9%; with LOX IMVI melanoma, 9.94% (active); with SK-MEL-28 melanoma, 102%; with SK-MEL-2 melanoma, 89.3%; in the assay on SN12C renal it was 40.8%. Moreover, the growth in the assay with UO-31 renal is 78.3%; with TK-10 renal, 133%; with CAKI-1 renal it was 96.6%; with A498 renal, 97.2%; in the assay on CCRF-CEM leukemia, 18%; with MOLT-4 leukemia, 8.29% (active).

As for `Cc1nn2c(/C=C3/C(=O)Nc4cc(Cl)ccc43)c(-c3ccccc3)nc2s1`, the growth was 37.8% with HCT-15 colon; 36.6% with HT29 colon; -20.2% (active) in the assay on SNB-75 CNS; 54% in the assay on SNB-19 CNS; -19.9% (active) in the assay with U251 CNS; 51.1% in the assay with PC-3 prostate. Besides, the growth is -24.7% (active) in the assay with SK-MEL-5 melanoma; -25.4% (active) in the assay with UACC-62 melanoma; -33.3% (active) in the assay on LOX IMVI melanoma; -49.4% (active) with SK-MEL-28 melanoma; 0.603% (active) in the assay on SK-MEL-2 melanoma; -1.6% (active) with SN12C renal. The growth was -72.3% (active) with UO-31 renal; -55.3% (active) in the assay on TK-10 renal; -26.5% (active) with ACHN renal; -50.4% (active) with CAKI-1 renal; -14% (active) in the assay with CCRF-CEM leukemia; 13.1% in the assay with MOLT-4 leukemia.

Regarding `[N-]=[N+]=NCc1ncc(-c2ccc(C(F)(F)F)cc2)c(NC2CCCCCC2)n1`, the growth in the assay with HCT-15 colon is 80.2% [50 µM]; in the assay on HT29 colon it was 69.8% [50 µM]; in the assay on SNB-75 CNS, 65.8% [50 µM]; in the assay on SNB-19 CNS it was 85.2% [50 µM]; with U251 CNS, 73% [50 µM]; with PC-3 prostate, 35.6% [50 µM]. Moreover, the growth in the assay with SK-MEL-5 melanoma was 84.2% [50 µM]; with UACC-62 melanoma it was 79.2% [50 µM]; with LOX IMVI melanoma, 82.2% [50 µM]; in the assay on SK-MEL-28 melanoma it was 98.1% [50 µM]; with SK-MEL-2 melanoma it was 78.2% [50 µM]; in the assay with SN12C renal, 85.2% [50 µM]. Moreover, the growth is 50% [50 µM] in the assay on UO-31 renal; 112% [50 µM] in the assay on TK-10 renal; 73.1% [50 µM] in the assay with ACHN renal; 84.3% [50 µM] with CAKI-1 renal; 82.5% [50 µM] with A498 renal; 54.7% [50 µM] with MOLT-4 leukemia.

(Values after PubChem BioAssay (NCI).)
